Screening results (PubChem BioAssay)
A selection: hits, their analogues and other compounds. The true share with any hit is near 2.2%.
KLF5 inh = suppresses KLF5 promoter-driven expression | DLD-1 KLF5 promoter-luciferase reporter, luminescence | inhibition, % at 5 µM | hit rate 0.23% among 290,000;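 active = inhibition above a per-plate limit of that plate's mean compound inhibition plus 3 SD, cut at about 60% in these data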;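 also: 0% = DMSO wells and 100% = LY294002 at 200 µM; higher means less KLF5 promoter-driven luciferase light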
Ba/F3 V617F tox = reduce viability of Ba/F3 cells dependent on JAK2V617F | inhibition, % at 5.6 µM | Ba/F3 EpoR-JAK2V617F viability, ATP luminescence | hit rate 1.1% among 220,000;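 active = inhibition above the campaign mean plus 3 SD over all tested compounds, cut at about 24% in these data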;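 also: cytokine-independent growth of Ba/F3 cells driven by EpoR plus mutant JAK2; 0% = DMSO-treated cells and 100% = JAK inhibitor I control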
APP transl inh = APP translation inhibition. SH-SY5Y APP 5'UTR-luciferase reporter, luminescence. inhibition, % at 2 µM. hit rate 0.82% among 190,000. AID 1285;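 active = inhibition above a set limit, derived from the sample mean plus 3 SD, cut at about 45% in these data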
BaF3 tox = parental Ba/F3 viability inhibition as JAK2V617F counter-screen; hit rate 1.1% among 220,000; inhibition, % at 5.6 µM; AID 1486; CellTiter-Glo ATP luminescence;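 active = inhibition above a per-campaign cutoff, the mean inhibition of all tested compounds plus 3 SD, cut at about 27% in these data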;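 also: 0% = DMSO wells and 100% = JAK Inhibitor I control wells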
IEC-6 tox-1 = IEC-6 cytotoxicity, counter-screen for KLF5 inhibitors. inhibition, % at 5 µM. luminescence viability. hit rate 0.78% among 290,000;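 also: 0% = plate median of test compound wells and 100% = cytotoxic reference compound wells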
aSyn UTR inh = 5' untranslated region of α-synuclein, MLPCN primary screen. alpha-synuclein 5'UTR reporter, inhibitor activity. inhibition, % (tested at 7.5 µM). hit rate 0.82% among 300,000; in the data active = inhibition above about 60%;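 also: H4 neuroglioblastoma cells stably carrying SNCA 5'UTR luciferase fusion; 0% = DMSO wells and 100% = positive control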
KLF5 inh confirm = confirmation of KLF5 inhibitors; inhibition, % at 4 µM; DLD-1 KLF5 promoter firefly luciferase reporter, luminescence; hit rate 79% among 610; shares compounds with KLF5 inh; AID 1834;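 active = inhibition above a set limit taken from the earlier primary screen, cut at about 63% in these data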;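 also: 0% = DMSO wells and 100% = LY294002 at 200 µM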
IEC-6 tox-2 = kills rat IEC-6 cells in KLF5 counter-screen; shares compounds with KLF5 inh; IEC-6 rat intestinal cells, viability luminescence; inhibition, % at 4 µM; hit rate 56% among 610; in the data active = inhibition above about 23%;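 also: cells exposed to compounds for 48 hours before viability read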
IEC-6 cytotox cf = confirmation of cytotoxic compounds in rat IEC-6 intestinal epithelial cells | shares compounds with IEC-6 tox-1 | IEC-6 rat intestinal epithelial viability, luminescence | inhibition, % at 5 µM | hit rate 63% among 1,900 | AID 1907;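 also: 0% = vehicle and 100% = reference cytotoxic drug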
Active calls of the source: *; nt = no result given. Rule as the data show it, unless noted: active = inhibition above about 22%; inactive = the rest.

SMILES	KLF5 inh	Ba/F3 V617F tox	APP transl inh	BaF3 tox	IEC-6 tox-1	aSyn UTR inh	IEC-6 cytotox cf	others
CC1CCN(Cc2c(C(=O)N/N=C/c3ccccc3O)nnn2-c2nonc2N)CC1	70.2*	nt	nt	nt	47.2*	65.5*	41.8*	KLF5 inh confirm=85.1*;IEC-6 tox-2=15.7
C/C(=N\NC(=O)c1c([N+](=O)[O-])c(C)nn1C)c1ccc(NC(=O)C2CCCC2)cc1	65.0*	nt	nt	nt	76.7*	80.5*	64.0*	KLF5 inh confirm=75.7*;IEC-6 tox-2=54.0*
CCN1CCN(C(=O)CN(CC)S(=O)(=O)c2ccc3ccccc3c2)CC1	9.4	nt	nt	nt	8.6	-8.7	nt
COCCOC(=O)c1[nH]c2c(c1C)C(=O)CC(c1ccc(F)cc1)C2 (stereo unspecified)	8.7	2.1	-16.2	10.0	18.9	1.5	nt
CCN1CCN(c2nc(Nc3ccccc3F)nc(N)c2[N+](=O)[O-])CC1	-22.9	-5.2	nt	-4.2	2.5	19.5	nt
COC(=O)c1sc(N)c(C(=O)OC)c1COC(=O)c1c(C)noc1C	68.1*	71.0*	43.0	72.9*	66.5*	40.2	41.7*	KLF5 inh confirm=42.0;IEC-6 tox-2=35.0*
COc1ccc(/C=N/NC(=O)c2[nH]c3ccc(Br)cc3c2-c2ccccc2)cc1	81.7*	96.0*	96.7*	92.6*	73.3*	79.8*	83.0*	KLF5 inh confirm=89.9*;IEC-6 tox-2=86.0*
O=C(NNc1ncc(C(F)(F)F)cc1Cl)c1c(Cl)cccc1Cl	71.3*	83.1*	15.0	83.4*	46.1*	-11.8	31.6*	KLF5 inh confirm=43.6;IEC-6 tox-2=14.3
CC12CN(C(=O)c3ccc(Cl)cc3)C3(C#N)CC1CCC23C (stereo unspecified)	-38.3	-0.2	7.8	7.5	1.3	8.8	nt
CS(=O)(=O)N1CCN(c2ccc(NC(=O)c3ccc([N+](=O)[O-])o3)cc2)CC1	-21.3	5.8	65.6*	-7.4	24.6*	72.2*	56.3*
O=C(CNc1ccccc1)N/N=C/c1ccc([N+](=O)[O-])cc1	18.5	2.3	6.7	7.9	0.0	-14.5	nt
CC(C)NC(=S)N/N=C/c1cc(Br)ccc1O	-13.8	-6.1	-9.8	2.8	94.5*	-29.2	0.5
N#Cc1c(-c2ccccc2)nc(-c2ccccc2)[nH]c1=O	-11.9	6.2	-1.2	7.1	2.6	32.2	nt
CCOC(=O)c1cccc(NC(=O)COC)c1	3.0	-3.9	-2.1	1.4	3.0	-2.0	nt
Cc1nnc(NC(=O)c2ccc(Br)o2)s1	-27.2	nt	nt	nt	-0.2	-1.0	nt
O=C(NCCN1CCOCC1)c1ccncc1	3.4	-1.1	-14.1	1.5	-7.6	10.8	nt
COC(=O)c1cc(C(=O)N2CCN(c3cccc(Cl)c3)CC2)cc([N+](=O)[O-])c1	69.6*	72.7*	92.3*	71.5*	79.4*	37.5	53.0*	KLF5 inh confirm=75.9*;IEC-6 tox-2=55.8*
COc1ccc(N2CCN(CNC(=O)c3ccccc3)CC2)cc1	-0.4	nt	nt	nt	2.7	10.6	nt
CCCC(=O)Nc1sc2c(c1C#N)CCCCC2	-162.1	1.4	-14.2	5.1	5.1	-166.6	nt
O=C(NCCC(=O)N1CCC2(CC1)NCCc1[nH]cnc12)c1cccc(Br)c1	-42.1	nt	nt	nt	-5.8	17.5	nt
CCOc1ccccc1NC(=O)Cn1nnc(C(=O)NCc2ccco2)c1N	76.3*	87.0*	96.0*	85.6*	86.9*	84.6*	58.2*	KLF5 inh confirm=88.1*;IEC-6 tox-2=63.8*
CCOc1ccccc1C(=O)N1CCN(c2cccc(Cl)c2)CC1	84.6*	89.3*	94.5*	85.1*	91.8*	95.1*	66.5*	KLF5 inh confirm=109.0*;IEC-6 tox-2=74.7*
O=C(CCc1nnc(Cc2c[nH]c3ccccc23)o1)NCC1CC12CCCCC2 (stereo unspecified)	-7.2	-2.2	15.9	1.7	6.3	2.6	nt
O=C(C/C=N\OCc1ccc([N+](=O)[O-])cc1)Nc1ccc(Br)cc1	-26.7	3.8	3.9	3.6	7.3	3.0	nt
O=C(N/N=C/c1cc(Cl)cc(Cl)c1O)c1ccncc1	77.2*	2.4	nt	-4.0	19.3	23.6	nt	KLF5 inh confirm=35.3;IEC-6 tox-2=7.1
COc1cc2ncnc(NCc3ccccc3)c2cc1OC	6.2	1.1	-2.4	5.2	26.2*	14.5	30.1*
CCN1/C(=C/c2sc(-c3ccccc3C)c[n+]2C)Sc2ccccc21	63.1*	99.8*	0.8	80.4*	34.5*	94.4*	38.5*	KLF5 inh confirm=40.5;IEC-6 tox-2=13.8
NNC(=O)c1[nH]c2ccccc2c1-c1ccccc1	81.6*	nt	nt	nt	95.0*	95.7*	11.3	KLF5 inh confirm=0.0;IEC-6 tox-2=1.4
